# Screening results as filed in PubChem BioAssay.
# This is a sample that favours compounds with a hit; in the whole collection about 2.9% have one here.
# ZTA DNA inh – blocks Epstein-Barr virus ZTA, an EBNA-1 counter-screen; P03206; ZTA-DNA binding, fluorescence polarization; inhibition, % at 11 µM; 320,000 tested, 0.15% active; in the data active = inhibition above about 33%
# Target sequence (P03206 whole entry, looked up): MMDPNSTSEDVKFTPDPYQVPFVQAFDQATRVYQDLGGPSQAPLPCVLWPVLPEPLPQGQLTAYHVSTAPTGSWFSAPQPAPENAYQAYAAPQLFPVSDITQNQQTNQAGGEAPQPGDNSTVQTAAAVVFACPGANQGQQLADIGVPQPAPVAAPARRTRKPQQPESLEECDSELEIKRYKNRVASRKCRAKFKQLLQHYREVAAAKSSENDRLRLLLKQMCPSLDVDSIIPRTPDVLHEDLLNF
# PAFAH1B2 inh – blocks human PAF acetylhydrolase 1b catalytic subunit 2; inhibition, % at 3.39 µM; recombinant PAFAH1B2, FP-rhodamine activity probe, fluorescence polarization; AID 492953; 340,000 tested, 1.2% active;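 active = inhibition above the mean of all tested compounds plus 3 SD, cut at about 24% in these data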;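 also: 0% = enzyme with DMSO and 100% = wells lacking PAFAH1B2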
# Target sequence (P68402 whole entry, looked up): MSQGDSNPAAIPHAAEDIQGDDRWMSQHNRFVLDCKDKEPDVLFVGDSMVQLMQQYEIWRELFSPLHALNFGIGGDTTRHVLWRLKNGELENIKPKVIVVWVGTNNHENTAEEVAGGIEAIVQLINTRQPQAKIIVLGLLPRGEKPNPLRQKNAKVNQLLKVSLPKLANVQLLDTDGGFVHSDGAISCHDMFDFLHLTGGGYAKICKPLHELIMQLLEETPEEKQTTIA
# PAFAH1B3 FP inh – blocks human PAF acetylhydrolase 1B catalytic subunit 3 | Q15102 | recombinant PAFAH1B3, FP-rhodamine probe, fluorescence polarization | inhibition, % at 3.39 µM | 340,000 tested, 0.28% active | AID 492972;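 active = inhibition above the screen-wide average of all tested compounds plus 3 SD, cut at about 25% in these data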;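 also: 0% = enzyme with DMSO only and 100% = wells lacking PAFAH1B3 protein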
# rCAG RNA binder – molecules binding r(CAG) RNA repeats. 370,000 tested, 1.3% active. AID 651821. r(CAG) RNA repeat, TO-PRO-1 dye displacement fluorescence. inhibition, % at 3 µM;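 active = inhibition above the plate cutoff, the mean of all test compounds on that plate plus 3 SD, cut at about 35% in these data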;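 also: 0% = DMSO alone and 100% = 100 µM mitoxantrone as full dye displacement; higher means more dye released from RNA so lower well fluorescence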
# PAFAH2 inh – PAFAH2 (human) inhibition. recombinant PAFAH2, FP-rhodamine activity probe, fluorescence polarization. Q99487. inhibition, % at 3.39 µM. 340,000 tested, 0.99% active;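 active = inhibition above the mean over all tested compounds plus 3 SD, cut at about 30% in these data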;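 also: inhibitors block probe labeling of enzyme so polarization drops; 0% = enzyme with DMSO and 100% = wells lacking PAFAH2 protein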
# EBNA-1 inh – blocks EBNA-1 binding to DNA | EBNA-1 DNA binding, fluorescence polarization | inhibition, % at 14.8 µM | 300,000 tested, 0.34% active | AID 1950; in the data active = inhibition above about 28%
# PAFAH2 confirm – confirmation of human PAFAH2 inhibitors; inhibition, % at 3.39 µM; shares compounds with PAFAH2 inh; AID 493030; recombinant PAFAH2, FP-rhodamine activity probe, fluorescence polarization; 2,300 tested, 65% active;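 active = mean inhibition over three repeats above a set limit taken from the earlier primary screen, cut at about 30% in these data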;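 also: inhibitor blocks binding of rhodamine activity probe so polarization falls; 0% = enzyme with DMSO and 100% = wells lacking PAFAH2 protein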
# The depositor's hits bear a star; x = not tested or not shown.
SMILES,ZTA DNA inh,PAFAH1B2 inh,PAFAH1B3 FP inh,rCAG RNA binder,PAFAH2 inh,EBNA-1 inh,PAFAH2 confirm
COc1cc(NC(=O)Nc2cccc(Cl)c2)c(C(=O)O)cc1OC,-1,11,3,25,32*,-6,22
COCCCNC(=O)Cc1c(C)c2c(cc(C)c3c(C(C)(C)C)coc32)oc1=O,5,9,6,-3,33*,9,20
Cc1ccc(C)c(NC(=O)c2ccccc2Sc2ccc([N+](=O)[O-])cc2Cl)c1,14,5,-2,1,-10,4,x
CCc1ccc(OCC(=O)NC(=S)Nc2ccc(C)cc2C)c(Br)c1,-2,-3,8,0,30*,-4,-3
O=C(COC(=O)c1ccccc1C(=O)c1ccccc1)Nc1cccc([N+](=O)[O-])c1,-26,7,-5,3,89*,-8,82*
COC(=O)[C@@H](Cc1c[nH]c2ccccc12)NC(=O)CCC(=O)c1ccc(Br)cc1,0,14,9,-1,-9,6,x
O=C(COc1ccc(-c2ccccc2)cc1)NNC(=O)Nc1ccccc1,6,1,-4,6,-7,x,x
CC(C)CN1C(=O)C[C@]2(C(=O)N(C)c3ccc(NC(=O)C(C)(C)C)cc32)C1c1ccccc1 (stereo partly specified),x,x,x,0,x,x,x
CCOC(=O)[C@]12CCCC=C1N(CCc1ccc(OC)c(OC)c1)C(=O)[C@H](CC(=O)NCCc1ccccc1OC)C2,x,x,x,3,x,x,x
O=C1c2nccnc2C(=O)N1Cc1ccccc1,x,0,5,1,2,x,x
Cc1cc(C(=O)OCC(=O)NC2CCCC(C)C2C)c(C)o1 (stereo unspecified),x,5,5,0,82*,x,67*
COc1ccc(S[C@]2(C(=O)N3CCN(c4ncccn4)CC3)CC(=O)N(c3ccsc3)[C@@H]2c2ccc(OC)cc2)cc1,x,x,x,13,x,x,x
NC(=O)c1ccc(NC(=O)COC(=O)CCC2CCCCC2)cc1,x,8,0,0,-2,x,x
Cc1cccc(NC(=O)CNC(=O)c2ccc(-n3cncn3)c([N+](=O)[O-])c2)c1C,9,-4,5,3,38*,-1,-3
COC(=O)[C@]12C[C@H](CC(=O)NCC34CC5CC(CC(C5)C3)C4)C(=O)N(Cc3ccc(Cl)cc3Cl)C1=C[C@H](C(C)(C)C)O[C@@H]2C,x,x,x,2,x,x,x
Cc1cccc(C(=O)O/N=C(\N)c2ccc(Br)cc2)c1,10,5,-2,1,4,21,x
CCn1c(COc2ccc(Cl)cc2)nnc1SCC(=O)Nc1ccccc1-c1ccccc1,x,x,x,2,x,x,x
CCCC1=NN2C(=N)/C(=C\c3cc(C)n(Cc4ccccc4)c3C)C(=O)N=C2S1,2,18,1,17,-1,-1,x
O=C(COC(=O)CSc1ccc([N+](=O)[O-])cc1)NCCc1ccccc1,-26,18,5,-3,2,8,x
Cc1ccc(/C(N)=N/OC(=O)c2ccc3c(c2)OCO3)cc1,8,4,2,-2,25,1,x
O=C(Nc1ccc(S(=O)(=O)Nc2nccs2)cc1)c1ccncc1,x,x,x,2,x,x,x
CC(NC(=O)COC(=O)/C=C/c1ccc([N+](=O)[O-])cc1)c1ccccc1 (stereo unspecified),4,-4,-2,-1,12,2,x
O=C(COC(=O)c1ccco1)Nc1cccc(Br)c1,-4,-3,6,2,91*,0,68*
O=C(COC(=O)c1ccccc1)NCCC1=CCCCC1,9,2,0,-4,35*,4,31*
O=C(COC(=O)c1c[nH]c2ccccc12)NC1CCCC1,15,5,10,4,72*,x,68*
SMILES,ZTA DNA inh,PAFAH1B2 inh,PAFAH1B3 FP inh,rCAG RNA binder,PAFAH2 inh,EBNA-1 inh,PAFAH2 confirm
COc1cccc(C(=O)O/N=C(\N)Cc2ccc(Cl)cc2)c1,-2,5,4,-4,69*,-1,56*
CCOc1ccc(S(=O)(=O)/N=C(/Nc2ccc(OC)cc2)c2ccccc2)cc1,-4,0,8,-1,52*,7,41*
COc1ccc(C(=O)NCC(=O)OCC(=O)Nc2ccc(C)c(S(=O)(=O)N(C)C)c2)cc1OC,3,5,5,7,41*,-5,23
O=C(COC(=O)c1ccc(O)cc1)NC1CCCC1,6,-3,5,-1,77*,-3,73*
O=C(COC(=O)c1cccc(O)c1)Nc1ccc(OC(F)F)cc1,-12,4,3,-1,64*,-3,54*
O=C(COC(=O)c1cc(S(=O)(=O)N2CCCC2)ccc1O)Nc1ccc(F)cc1F,x,8,0,9,42*,x,21
N/C(Cc1ccc([N+](=O)[O-])cc1)=N\OC(=O)c1ccco1,-14,7,1,0,39*,-3,37*
Cc1ccc(C(=O)OCC(=O)N2CCc3ccccc32)cc1,2,0,4,-2,63*,3,63*
Cc1ccc(NC(=O)COC(=O)c2cccc(N3C(=O)c4ccccc4C3=O)c2)cc1,-4,3,2,6,38*,10,27
CCN1CCCC1CNC(=O)C(=O)NC(C)C (stereo unspecified),4,0,7,-1,0,-4,x
CCCC[C@H]1C2CC(OC(=O)Nc3cccc(C(F)(F)F)c3)C(C2)[C@H]2CCCCN21 (stereo partly specified),x,x,x,-2,x,x,x
O=C(COC(=O)c1ccco1)Nc1ccc2c(c1)OCO2,14,6,6,9,63*,-3,66*
C=CCNC(=O)COC(=O)c1ccc(C)c(NC(=O)c2ccco2)c1,-3,5,0,-2,36*,-9,30*
Cc1nn(C2CCS(=O)(=O)C2)c(Cl)c1/C=C/C(=O)OCC(=O)Nc1ccc2c(c1)OCO2 (stereo unspecified),4,3,9,-2,83*,-3,80*
CC(C)C(=O)OCCCN1C(=O)CCC12CCC(c1ccccc1)CC2 (stereo unspecified),x,x,x,0,x,x,x
COc1cc2c(cc1OC)/C(=C/C(=O)OCc1ccccc1)OC2,x,x,x,4,x,x,x
CCCN1CCC(=NNc2ccc(C(=O)O)cc2)CC1,6,3,12,-2,35*,-3,3
CSCCC(NS(=O)(=O)c1ccc(Cl)c(Cl)c1)C(=O)O (stereo unspecified),2,13,3,3,68*,-13,71*
COc1cccc(NC(=O)c2ccccc2F)c1,2,-6,0,-1,0,-3,x
O=C(COC(=O)c1ccccc1)NCC1CCCO1 (stereo unspecified),-3,0,15,1,17,-1,x
O=C(OCCOc1ccccc1F)c1cccc(S(=O)(=O)N2CCOCC2)c1,9,1,6,1,30*,x,18
C#CCNC(=O)C[C@H]1C[C@@]2(C(=O)OC)C(=C[C@H](C3CCCC3)O[C@@H]2C)N(Cc2ccco2)C1=O,x,x,x,-1,x,x,x
CCOC(=O)c1c(NC(=O)C2CC(Cl)=CCC2C(=O)O)sc2c1CCCCC2 (stereo unspecified),8,7,18,x,38*,8,28
O=C(Nc1ccc(Cl)c(Cl)c1)Nc1nc(-c2ccccc2)cs1,5,-6,-2,24,-10,3,x
